From PubChem BioAssay
Values joined by “and” are separate entries in the source; they are usually repeats but may differ in a detail not shown here. Equal entries are not always repeated. Unmarked numbers belong to inactive results. Active and inactive are the calls of the source. Rule as the data show it: active = fold change permeability below about 0.7 or above about 1.3; inactive = in between.

Test: compounds altering in vitro BBB leakiness – cell-based, FITC-avidin fluorescence, HTS, primary screen (AID 1963498); also: test concentration not given here
Settings: brain endothelial barrier, actives lie on both sides

Structure (SMILES) | fold change permeability
NC(=NCCC[C@H](N)C(=O)O)N[N+](=O)[O-] | 1
Cc1ccc(S(=O)(=O)N[C@@H](CCCCN)C(=O)CCl)cc1 | 1.4 (active)
NN=C(N)N | 1.2 and 1
OCc1cnc[nH]1 | 1.1
C[N+]1(C)CCN(c2ccccc2)CC1 | 1.2
CC(C)(O)[C@@H]1C2OC(=O)C1[C@]1(O)C[C@H]3O[C@]34C(=O)O[C@H]2[C@]14C (some centres not stated) (tested in a mixture with another compound) | 1.1
C=C(C)[C@H]1Cc2c(ccc3c2O[C@@H]2COc4cc(OC)c(OC)cc4[C@@H]2C3=O)O1 | 1.7 (active)
NCCc1ccc(S(=O)(=O)F)cc1 | 1
COc1ccc2[nH]c3c(c2c1)CCNC3 | 1
CC(C)(C)c1o[nH]c(=O)c1CC(N)C(=O)O (configuration not stated) | 1.1
CN1C2C=C(c3sccc3Br)CC1CC2 (configuration not stated) | 0.9
COC(=O)N1CCN(C(=O)Cc2ccc(Cl)c(Cl)c2)C(CN2CCCC2)C1 (configuration not stated) | 1.3 (active)
COc1cc([C@@H]2c3cc4c(cc3[C@H](O)[C@H]3COC(=O)[C@H]23)OCO4)cc(OC)c1OC | 1.2
NC(=O)COc1c(F)cc(SCCNS(=O)(=O)c2ccccc2)cc1F | 0.9
N#CC(C#N)=Cc1ccc(O)c(O)c1 | 1.2
c1ccc2c(c1)OCC(C1=NCCN1)O2 (configuration not stated) | 2.1 (active)
CN(C(=O)Cc1ccc(Cl)c(Cl)c1)C(CN1CCCC1)c1cccc(OCC(=O)O)c1 (configuration not stated) | 1.1
